Assay results from PubChem BioAssay (NCI).
Compounds without any hit were thinned out: in the full panel of roughly 83,000, 20% have a hit.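 Each cell line was grown in a 96-well plate and treated with one concentration of compound for 48 hours. Values below 10 were considered active.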 Activity calls are given as the source filed them.

system: HL-60(TB) leukemia; test: NCI-60 one-dose screen, 48 h (100 = growth as untreated, 0 = no growth, -100 = all killed); conditions: 10 µM unless noted

SMILES | growth
CNC(=O)c1cc(-n2ccc3cc(NC(=O)Nc4ccc(N5CCOCC5)c(C(F)(F)F)c4)ccc32)ccn1 | -37.1% (active)
CCOC(=O)c1c(NC(=O)c2cccc(C(F)(F)F)c2)sc2c1CCC(=O)C2 | 37.7% (inactive)
Cc1ccc(NC(=O)N[C@@H](Cc2cc(F)cc(F)c2)C(=O)NC2C(=O)N3C[C@H](O)C[C@H]3C(=O)N3CCCC[C@H]3C(=O)N[C@@H](CO)C(=O)N3C[C@H](C)C[C@H]3C(=O)O[C@H]2C)c(F)c1 (stereo partly specified) | 16.2% (inactive)
COc1ccc(-c2cc(-c3ccc(Cl)cc3)c(C#N)c(=O)n2Cc2ccc(C(=O)O)cc2)cc1 | 92.1% (inactive)
CCOc1ccc2nc(NC(=O)c3ccc(C(F)(F)F)cc3)sc2c1 | 93.9% (inactive)
ClC(Cl)c1nc(-c2cccs2)n2nc(-c3ccccc3)cc2n1 | 0.604% (active)
O=C(Nc1cccc(Cl)c1)Nc1nc2cc([N+](=O)[O-])ccc2o1 | 52.7% (inactive)
CC1=C(C)C(=O)C(Nc2cccc(C(F)(F)F)c2)=C(Cl)C1=O | 38.5% (inactive)
COc1ccc(-c2nnc(/N=C3/C(=O)Nc4ccc(Br)cc43)o2)cc1 | 60.4% (inactive)
CC1CCc2c(sc3nc(SCC(=O)N/N=C/c4ccc(Cl)cc4)n(-c4ccccc4)c(=O)c23)C1 (stereo unspecified) | 107% (inactive)
COc1cc2oc(-c3cccc(NC(=O)c4cc(NC(=O)[C@H](C)N)ccc4Cl)c3)cc(=O)c2c(OC)c1OC | 97.2% (inactive)
